# Source: PubChem BioAssay AID1159580 (chemical genetic matrix, 2015)
# Hit rate of the full screen: of about 5,500 compounds, about 2,000 (36%) were called active. Inconclusive results (about 18%) are left out. Some of the results follow. A number with no mark means an inactive call. Cut-off read from the data, not from the text of the source: active = normalized growth mostly below about 0.91 (no sharp cut-off); inconclusive = no clear call, values can overlap the other calls; inactive = mostly above about 0.92.
# Assay: chemical genetic growth profiling, strain panel (AID 1159580);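 note: tested at 20 µM; growth read once vehicle control cultures reached saturation at 30 °C; 1 = growth at the plate median or of vehicle wells; lower values mean less growth of the strain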
# Conditions: S. cerevisiae deletion strains, growth OD
compound,measurement,setting,value
Clc1ccccc1CN1CCc2sccc2C1,normalized growth,"locus YAL021C, strain ccr4, hits give low values",1.01
same,normalized growth,"locus YAL026C, strain drs2, hits give low values",1.01
same,normalized growth,"locus YAL030W, strain snc1, hits give low values",1.01
same,normalized growth,"locus YBL061C, strain skt5, hits give low values",1
same,normalized growth,"locus YBR009C, strain hhf1, hits give low values",1.01
same,normalized growth,"locus YBR023C, strain chs3, hits give low values",1.01
same,normalized growth,"locus YBR171W, strain sec66, hits give low values",1.02
same,normalized growth,"locus YBR231C, strain swc5, hits give low values",1.02
same,normalized growth,"locus YBR279W, strain paf1, hits give low values",1.02
same,normalized growth,"locus YCL011C, strain gbp2, hits give low values",1.01
same,normalized growth,"locus YCL016C, strain dcc1, hits give low values",1.01
same,normalized growth,"locus YCL061C, strain MRC1, hits give low values",1.01
same,normalized growth,"locus YCL069W, strain vba3, hits give low values",1.01
same,normalized growth,"locus YCR088W, strain abp1, hits give low values",1
same,normalized growth,"locus YDL005C, strain med2, hits give low values",1.03
same,normalized growth,"locus YDL040C, strain nat1, hits give low values",1.01
same,normalized growth,"locus YDR001C, strain nth1, hits give low values",1.01
same,normalized growth,"locus YDR069C, strain doa4, hits give low values",1
same,normalized growth,"locus YDR137W, strain rgp1, hits give low values",0.879
same,normalized growth,"locus YDR159W, strain sac3, hits give low values",1.03
same,normalized growth,"locus YDR195W, strain ref2",1.05
same,normalized growth,"locus YDR297W, strain sur2, hits give low values",1.01
same,normalized growth,"locus YDR334W, strain swr1, hits give low values",1.01
same,normalized growth,"locus YDR335W, strain msn5, hits give low values",1.01
same,normalized growth,"locus YDR392W, strain spt3, hits give low values",0.77
same,normalized growth,"locus YEL003W, strain gim4, hits give low values",1.01
same,normalized growth,"locus YEL037C, strain rad23, hits give low values",0.985
same,normalized growth,"locus YEL061C, strain CIN8 (second series), hits give low values",1
same,normalized growth,"locus YER015W, strain faa2, hits give low values",1.01
same,normalized growth,"locus YER016W, strain bim1, hits give low values",1.01
same,normalized growth,"locus YER111C, strain swi4, hits give low values",1.01
same,normalized growth,"locus YER155C, strain BEM2 (second series), hits give low values",0.928
same,normalized growth,"locus YFR010W, strain ubp6, hits give low values",0.995
same,normalized growth,"locus YGL167C, strain pmr1, hits give low values",1
same,normalized growth,"locus YGL173C, strain kem1, hits give low values",1.01
same,normalized growth,"locus YGL227W, strain vid30, hits give low values",1.02
same,normalized growth,"locus YGL240W, strain doc1, hits give low values",0.947
same,normalized growth,"locus YGL253W, strain hxk2, hits give low values",1
same,normalized growth,"locus YHR013C, strain ard1, hits give low values",1.07
same,normalized growth,"locus YHR027C, strain rpn1, hits give low values",1.01
same,normalized growth,"locus YHR030C, strain SLT2, hits give low values",1.04
same,normalized growth,"locus YHR079C, strain IRE1, hits give low values",1.03
same,normalized growth,"locus YHR142W, strain chs7, hits give low values",0.961
same,normalized growth,"locus YJL092W, strain hpr5, hits give low values",1
same,normalized growth,"locus YJL095W, strain BCK1 (second series), hits give low values",1.01
same,normalized growth,"locus YJL095W, strain BCK1, hits give low values",0.985
same,normalized growth,"locus YJL115W, strain asf1, hits give low values",1
same,normalized growth,"locus YJL129C, strain trk1, hits give low values",0.973
same,normalized growth,"locus YJL154C, strain vps35, hits give low values",1.01
same,normalized growth,"locus YJL164C, strain tpk1, hits give low values",0.994
same,normalized growth,"locus YJL166W, strain qcr8, hits give low values",0.981
same,normalized growth,"locus YJL187C, strain SWE1, hits give low values",1.01
same,normalized growth,"locus YJR066W, strain TOR1, hits give low values",0.969
same,normalized growth,"locus YKL160W, strain elf1, hits give low values",0.987
same,normalized growth,"locus YKR026C, strain gcn3, hits give low values",0.994
same,normalized growth,"locus YKR091W, strain srl3, hits give low values",1.01
same,normalized growth,"locus YLL001W, strain dnm1, hits give low values",1.02
same,normalized growth,"locus YLL026W, hits give low values",1.01
same,normalized growth,"locus YLL041C, strain sdh2, hits give low values",1
same,normalized growth,"locus YLR027C, strain aat2, hits give low values",1.01
same,normalized growth,"locus YLR113W, strain HOG1, hits give low values",0.98
same,normalized growth,"locus YLR221C, strain rsa3, hits give low values",0.983
same,normalized growth,"locus YLR258W, strain gsy2, hits give low values",1.01
same,normalized growth,"locus YLR262C, strain YPT6 (second series), hits give low values",0.884
same,normalized growth,"locus YLR320W, strain mms22, hits give low values",0.927
same,normalized growth,"locus YLR342W, strain FKS1, hits give low values",1.01
same,normalized growth,"locus YLR357W, strain rsc2, hits give low values",1.04
same,normalized growth,"locus YLR370C, strain arc18, hits give low values",1.01
same,normalized growth,"locus YLR384C, strain iki3, hits give low values",1.01
same,normalized growth,"locus YML120C, strain ndi1, hits give low values",0.986
same,normalized growth,"locus YMR058W, strain fet3, hits give low values",1.01
same,normalized growth,"locus YMR125W, strain sto1, hits give low values",1.04
same,normalized growth,"locus YMR129W, hits give low values",1.01
same,normalized growth,"locus YMR205C, strain PFK2, hits give low values",0.998
same,normalized growth,"locus YMR231W, strain pep5, hits give low values",1.01
same,normalized growth,"locus YNL071W, strain lat1, hits give low values",0.906 (active)
same,normalized growth,"locus YNL183C, strain NPR1, hits give low values",0.949
same,normalized growth,"locus YNL209W, strain ssb2, hits give low values",1.01
same,normalized growth,"locus YNL248C, strain rpa49, hits give low values",0.953
same,normalized growth,"locus YNL322C, strain KRE1 (second series), hits give low values",1.01
same,normalized growth,"locus YNR049C, strain mso1, hits give low values",1.01
same,normalized growth,"locus YOR001W, strain rrp6, hits give low values",0.988
same,normalized growth,"locus YOR070C, strain gyp1, hits give low values",1
same,normalized growth,"locus YOR080W, strain dia2, hits give low values",1.01
same,normalized growth,"locus YOR083W, strain WHI5, hits give low values",0.982
same,normalized growth,"locus YOR106W, strain vam3, hits give low values",0.977
same,normalized growth,"locus YOR231W, strain MKK1, hits give low values",1.02
same,normalized growth,"locus YOR265W, strain rbl2, hits give low values",1.01
same,normalized growth,"locus YOR270C, strain vph1, hits give low values",0.952
same,normalized growth,"locus YOR290C, strain snf2, hits give low values",1
same,normalized growth,"locus YPL051W, strain arl3, hits give low values",0.973
same,normalized growth,"locus YPL078C, strain atp4, hits give low values",0.964
same,normalized growth,"locus YPL106C, strain sse1, hits give low values",1.01
same,normalized growth,"locus YPL240C, strain hsp82, hits give low values",1
same,normalized growth,"locus YPL256C, strain CLN2, hits give low values",1.02
